The results in this text go back to PubChem BioAssay (Tox21).

Results filed as inconclusive are left out. Entries that show only a call come without a potency. The source made the active and inactive calls. Calls come from the whole dose curve; as a rule, active = well fitted cell-killing curve with a large enough effect in the repeat runs; inconclusive = weak or mixed curves, or effect the other way; inactive = flat fitted curve, though single readings scatter.
Potency is the fitted concentration of half-maximal effect.

This assay in a line: qHTS assay to identify small molecule agonists of the estrogen receptor beta (ER-beta) signaling pathway - cell viability counter screen (AID 1259380). Note: nearly all actives have a fitted effect of over 30% in size. As to conditions: ER-beta-bla HEK293T viability, CellTiter-Glo luminescence, 16 h; series mostly up to 92.4 µM. The source says:
National Center for Advancing Translational Sciences [NCATS]
NIH Chemical Genomics Center [NCGC]
U.S. Environmental Protection Agency [EPA]
National Institutes of Environmental Health Sciences [NIEHS]
National Toxicology Program [NTP]
U.S. Food and Drug Administration [FDA]
Estrogen receptor (ER), a nuclear hormone receptor, plays an important role in development, metabolic homeostasis and reproduction. Two subtypes of ER, ER-alpha and ER-beta, have similar expression patterns with some uniqueness in both types. Endocrine disrupting chemicals (EDCs) and their interactions with steroid hormone receptors like ER causes disruption of normal endocrine function. To identify the compounds that activate ER signaling, an ER beta-UAS-bla GripTite cell line (Life Technologies, Madison, WI, USA) containing a beta-lactamase reporter gene under the control of an UAS response element was used to screen Tox21 10K compound library. The cytotoxicity of the Tox21 compound library against the ER-beta-bla cell line was tested in parallel by measuring the cell viability using CellTiter-Glo assay in the same wells.
Tox21 Assay Protocol Summary:
ER-beta-UAS-bla HEK293T cells were dispensed at 2,000 cells/5 uL of assay medium containing 2% charcoal stripped FBS per well into black wall/clear-bottom 1536-well plates using a Multidrop Combi (ThermoFisher Scientific, Waltham, MA) dispenser. After the assay plates were incubated at a 37C and 5% CO2 for 6 hr, 23 nL of compounds dissolved in DMSO, positive controls or DMSO only was transferred to the assay plate by a Pintool station (Kalypsys, San Diego, CA). The plates were incubated at 37C and 5% CO2 for 16 hr. Then 1 uL of LiveBLAzerTM B/G FRET substrate was added using a BioRAPTR FRD (Flying Reagent Dispenser, Aurora Discovery, San Diego, CA) and then the plates were incubated at room temperature for 2 hours, and fluorescence intensity was measured by an Envision plate reader (PerkinElmer, Shelton, CT). For cell viability readout that measures cytotoxicity, 4 uL/well of CellTiter-Glo reagent was added into the assay plates using a FRD. After 30 min incubation at room temperature, the luminescence intensity in the plates was measured using a ViewLux (PerkinElmer) plate reader.
(Quantitative high-throughput screening tests each substance at several concentrations.)
With `CC(C)[C@H](N)C(=O)OCCOCn1cnc2c(=O)[nH]c(N)nc21`, the Potency entry is “inactive”. As to `CCCCOCC(C)OCC(C)O` (stereo not given), the Potency result is “inactive”.

`COc1cccc(OC)c1`: the Potency entry was “inactive”.

Consider `Cc1cc(C)c(NC(=O)CN(CC(=O)O)CC(=O)O)c(C)c1Br`, for which the Potency entry was “inactive”. On the same count and under the same terms, with `Cc1nccn1CC1CCc2c(c3ccccc3n2C)C1=O` (stereo not given) the entry was “inactive”.

In the case of `CCCCC1CCCCC(=O)O1` (stereo not given), the Potency entry was “inactive”. Still for that read-out and setting: the result for `CCC(=O)/C=C/c1ccc(OC)cc1` reads “inactive”. Still for that read-out and setting: with `O=C1CC2(CCCC2)CC(=O)N1` the entry was “inactive”. Same read-out and setting: with `C=CC(=O)N1CCOCC1` the entry was “inactive”. Regarding `O=C(O)CCNC(=O)c1ccc(N=Nc2ccc(O)c(C(=O)O)c2)cc1`, the Potency entry is “inactive”. Regarding `CCCC=O`, the Potency entry is “inactive”. Same read-out and setting: with `CCCCCCCCCCC1CO1` (stereo not given) the entry was “inactive”; with `COc1cc(C(=O)N2CCOCC2)cc(OC)c1OC`, “inactive”; with `CC(C)CCCC(C)CCCC(C)CCCCC(C)CCCC(C)CCCC(C)C` (stereo not given), “inactive”.

Regarding `CCCCCCCCN(C)CCCCCCCC`, the Potency result is “inactive”. The same measure, in the same setting: with `COc1cc(O)cc(O)c1` the entry was “inactive”; with `C=CC(=O)OCCCCCC`, “inactive”; with `CN(C)C(=O)C(CCN1CCC(O)(c2ccc(Cl)cc2)CC1)(c1ccccc1)c1ccccc1`, 26.6 µM (active). The same measure, in the same setting: with `OCC(O)[C@@H](O)[C@H](O)[C@H](O)CO[C@H]1O[C@H](CO)[C@@H](O)[C@H](O)[C@H]1O` (stereo not given in full) the entry was “inactive”; with `C=CCn1c(=O)n([C@@H]2O[C@H](CO)[C@@H](O)[C@H]2O)c2nc(N)[nH]c(=O)c21`, “inactive”; with `CCC(=O)c1cccc(Cl)c1`, “inactive”. Same read-out and setting: with `c1ccc2cnncc2c1` the entry was “inactive”. On to `CCC(C)(C)C1CCC(OC)CC1` (stereo not given), for which the Potency entry is “inactive”. With `CCn1cc(C(=O)O)c(=O)c2cc(F)c(N3CCN(C)CC3)cc21`, the activity change, negative = cytotoxicity is 5.67% [at 19 µM] (inactive). As to `C1COCCO1`, the Potency entry is “inactive”.

With `CN(C)CCn1nnnc1SCC1=C(C(=O)O)N2C(=O)[C@@H](NC(=O)Cc3csc(N)n3)[C@H]2SC1`, the Potency entry was “inactive”. Still for that read-out and setting: the result for `CCC(C(=O)NC(N)=O)c1ccccc1` (stereo not given) reads “inactive”; that for `O=C1OC(=O)c2cc([N+](=O)[O-])ccc21`, “inactive”; that for `C/C=C1\C(=O)C[C@H]2[C@@H]3CCC4=CC(=O)CC[C@]4(C)[C@H]3CC[C@]12C`, “inactive”. Still for that read-out and setting: with `CC1(C)OC(=O)Nc2ccc(Br)cc21` the entry was “inactive”; with `CSc1ccc(C=O)cc1`, “inactive”. In the case of `NC(=S)Nc1cccc2ccccc12`, the activity change, negative = cytotoxicity was -0.0461% [at 8.39 µM] (inactive). For the compound `CCO[Si](CCCN=C=O)(OCC)OCC`, the Potency result is “inactive”. The same measure, in the same setting: with `NC(=O)CCCCC1CCSS1` (stereo not given) the entry was “inactive”. Consider `COc1ccc2cc(C=O)ccc2c1`, for which the Potency result was “inactive”. Still for that read-out and setting: with `CNC(=O)c1c(I)c(NC(=O)CCCCC(=O)Nc2c(I)c(C(=O)O)c(I)c(C(=O)NC)c2I)c(I)c(C(=O)O)c1I` the entry was “inactive”; with `CCCCCCCCCCCl`, “inactive”. The same measure, in the same setting: the result for `OC/C=C/c1ccccc1` reads “inactive”; that for `Cc1onc(-c2ccccc2)c1-c1ccc(S(N)(=O)=O)cc1`, “inactive”; that for `CC12CCC(CC1=O)C2(C)C` (stereo not given), “inactive”.
